Values joined by “and” are separate entries in the source; they are usually repeats but may differ in a detail not shown here. Equal values may be shown once. Records with an inconclusive call do not appear. A structure can be active in one record and inactive in another. Active and inactive are the calls of the source. The calls were made as follows, unless noted: active = hit-call score of the fitted dose curve at least 0.9, where 1 is the maximum; inconclusive = response in the unintended direction; inactive = score below 0.9.

The nature of test [1]: ATG_TGFb_CIS: Attagene CIS-FACTORIAL HepG2 Assay for human Transforming Growth Factor (TGF) (AID 2282967; active = hit-call score of the fitted dose curve at least 0.9, where 1 is the maximum; inactive = score below 0.9). The following applies: HepG2 Attagene CIS TGFb reporter, mRNA transcription; actives raise or lower the signal. The essentials:
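Bidirectional fitting relative to DMSO gave the endpoint. Underlying data: reporter mRNA from HepG2 cells carrying transiently transfected cis-regulated reporter constructs, harvested 24 h after dosing and analyzed by RT-PCR and capillary electrophoresis.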

A short description of test [2]: ATG_VDRE_CIS: Attagene CIS-FACTORIAL HepG2 Assay for human Vitamin D Receptor Element (VDRE) (AID 2282968; active = hit-call score of the fitted dose curve at least 0.9, where 1 is the maximum; inactive = score below 0.9). The following applies: HepG2 VDRE cis-reporter transcription, actives raise or lower the signal. The method, boiled down:
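Compounds were applied for 24 h to HepG2 cells transfected with promoter-regulated reporter units. Total RNA was reverse-transcribed, and reporter amplicons were fluorescently labelled and sized by capillary electrophoresis.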

Test [3] has as its target Nuclear receptor subfamily 1 group I member 3 (Homo sapiens) (UniProt Q14994). Briefly: ATG_CAR_TRANS: Attagene TRANS-FACTORIAL HepG2 Assay for human Constitutive Androstane Receptor (CAR) (AID 2282969).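 Also: activators raise reporter mRNA above DMSO so AC50 marks induction.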 The following applies: HepG2 Attagene TRANS-FACTORIAL CAR reporter. The essentials:
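Transiently transfected HepG2, multiplex TRANS reporters (CAR-Gal4 chimera driving GAL4-UAS reporter). 24 h dosing. Readout: reporter transcript by RT-PCR + capillary electrophoresis, fluorescence intensity; positive direction vs DMSO.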

For test [4], the target named is Estrogen receptor (Homo sapiens) (UniProt P03372). Briefly: ATG_ERa_TRANS: Attagene TRANS-FACTORIAL HepG2 Assay for human Estrogen Receptor alpha (ERa) (AID 2282970). The following applies: HepG2 Attagene TRANS ERa GAL4 reporter, mRNA. The method, boiled down:
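Gal4-fusion ERa transactivation, measured as reporter transcript level in transiently transfected HepG2 cells. Exposure 24 h; RT-PCR plus capillary electrophoresis with fluorescence detection.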

Test [5] deals with X-box-binding protein 1 (Homo sapiens) (UniProt P17861). The experiment in a line: ATG_Xbp1_CIS: Attagene CIS-FACTORIAL HepG2 Assay for human X-box Binding Protein 1 (XBP1) (AID 2282972; active = hit-call score of the fitted dose curve at least 0.9, where 1 is the maximum; inactive = score below 0.9). The following applies: HepG2 XBP1 cis-element reporter, Attagene multiplex; actives raise or lower the signal. The method, boiled down: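 Read-out: fluorescent reporter mRNA fragments resolved by capillary electrophoresis after RT-PCR. Human HepG2 liver cells carried transfected cis-promoter reporter units and were exposed to chemicals for 24 hours. Gain or loss of signal fitted relative to DMSO baseline.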
X-box-binding protein 1 (Homo sapiens), sequence (P17861 whole entry, looked up, the tested form may be a part): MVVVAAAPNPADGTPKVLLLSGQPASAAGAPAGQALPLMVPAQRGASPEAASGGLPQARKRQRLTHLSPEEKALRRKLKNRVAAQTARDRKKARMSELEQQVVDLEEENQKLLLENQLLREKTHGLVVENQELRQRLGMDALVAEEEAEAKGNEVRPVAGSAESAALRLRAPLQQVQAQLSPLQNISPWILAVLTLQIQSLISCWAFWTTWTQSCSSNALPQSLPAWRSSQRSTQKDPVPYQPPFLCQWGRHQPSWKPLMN

Test [6] can be described thus: ATG_M_19_TRANS: Attagene TRANS-FACTORIAL HepG2 Assay for M19 Transcription Factor (Internal Marker) (AID 2282974). The following applies: HepG2 Attagene TRANS-FACTORIAL M19 internal marker reporter. The essentials:
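Cells: human HepG2, transiently transfected with multiplexed reporter transcription units. Exposure: 24 h. Detection: RT-PCR of reporter mRNA with capillary electrophoresis. Analysis: gain-of-signal vs DMSO.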

Test [7] addresses Glucocorticoid receptor (Homo sapiens) (UniProt P04150). Briefly: ATG_GR_TRANS: Attagene TRANS-FACTORIAL HepG2 Assay for human Glucocorticoid Receptor (GR) (AID 2282978).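 Also: activators score as hits since higher reporter transcript over DMSO is fitted.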 The following applies: HepG2 Attagene TRANS GR reporter, mRNA transcription. The method, boiled down: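 In this trans-factorial format, exogenous NR-GAL4 chimeric proteins in transfected HepG2 cells regulate GAL4-UAS reporter transcription. After 24 h treatment, reporter mRNA induction relative to DMSO is read by RT-PCR and capillary electrophoresis.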

For test [8], the target named is Bile acid receptor (Homo sapiens) (UniProt Q96RI1). The experiment in a line: ATG_FXR_TRANS: Attagene TRANS-FACTORIAL HepG2 Assay for Farnesoid X Receptor (FXR) (AID 2282979).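 Also: hits raise reporter mRNA above DMSO so AC50 marks FXR activation.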 The following applies: HepG2 Attagene TRANS FXR-GAL4 reporter transcription. The method, boiled down:
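HepG2 cells were transiently transfected with GAL4-UAS reporters driven by chimeric NR-Gal4 proteins and dosed for 24 h. Reporter mRNA was quantified by RT-PCR, fluorescent labelling, HpaI digestion and capillary electrophoresis, with gain of signal scored versus DMSO.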

Test [9] concerns the target Transcriptional activator Myb (Homo sapiens) (UniProt P10242). Briefly: ATG_Myb_CIS: Attagene CIS-FACTORIAL HepG2 Assay for human Myeloblastosis (Myb) Proto-Oncogene Transcription Factor (AID 2282986; active = hit-call score of the fitted dose curve at least 0.9, where 1 is the maximum; inactive = score below 0.9). The following applies: HepG2 Attagene CIS-FACTORIAL Myb reporter transcription; actives raise or lower the signal. The method, boiled down: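 Steps: transfect HepG2 with cis-regulated reporter units; dose with chemical for 24 h; isolate RNA, reverse-transcribe, PCR-amplify and FAM-label reporter sequences; digest with HpaI; resolve by capillary electrophoresis. Activity fitted in both directions relative to DMSO.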

Test [10] deals with Nuclear respiratory factor 1 (Homo sapiens) (UniProt Q16656). Briefly: ATG_NRF1_CIS: Attagene CIS-FACTORIAL HepG2 Assay for human Nuclear Respiratory Factor 1 (NRF1) Orphan Gene (AID 2282987; active = hit-call score of the fitted dose curve at least 0.9, where 1 is the maximum; inactive = score below 0.9). The following applies: HepG2 NRF1 cis-element reporter, Attagene multiplex; actives raise or lower the signal. The method, boiled down: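 Fluorescence intensity of labelled reporter cDNA fragments, resolved by capillary electrophoresis, served as readout for NRF1 cis-element activity. Transiently transfected HepG2 cells were dosed for 24 hours; activity in either direction was fitted against DMSO negative control.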
Nuclear respiratory factor 1 (Homo sapiens), sequence (Q16656 whole entry, looked up, the tested form may be a part): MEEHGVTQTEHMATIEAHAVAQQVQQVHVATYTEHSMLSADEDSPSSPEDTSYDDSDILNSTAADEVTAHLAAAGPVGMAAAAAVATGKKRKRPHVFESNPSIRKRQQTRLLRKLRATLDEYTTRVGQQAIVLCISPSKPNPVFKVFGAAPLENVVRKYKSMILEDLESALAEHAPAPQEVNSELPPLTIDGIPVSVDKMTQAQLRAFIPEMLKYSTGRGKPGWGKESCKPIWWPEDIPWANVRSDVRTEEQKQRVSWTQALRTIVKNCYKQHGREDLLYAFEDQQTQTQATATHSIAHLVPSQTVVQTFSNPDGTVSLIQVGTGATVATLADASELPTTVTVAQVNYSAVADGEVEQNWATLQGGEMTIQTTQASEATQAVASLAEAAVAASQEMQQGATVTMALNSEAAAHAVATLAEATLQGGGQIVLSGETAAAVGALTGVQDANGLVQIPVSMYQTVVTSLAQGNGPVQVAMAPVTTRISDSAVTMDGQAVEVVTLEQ

A short description of test [11]: ATG_NFI_CIS: Attagene CIS-FACTORIAL HepG2 Assay for human Nuclear Factor I (NFI) (AID 2282989; active = hit-call score of the fitted dose curve at least 0.9, where 1 is the maximum; inactive = score below 0.9). The following applies: HepG2 cis-regulatory reporter, NFI response element transcription; actives raise or lower the signal. The method, boiled down:
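Cells: human liver HepG2, transiently transfected with promoter-regulated reporter transcription units. Exposure 24 h. Detection: fluorescent RT-PCR products separated by capillary electrophoresis, normalised to DMSO negative control.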

The nature of test [12]: ATG_GAL4_TRANS: Attagene TRANS-FACTORIAL HepG2 Assay for GAL4 (Internal Marker) (AID 2282976). The following applies: HepG2 Attagene TRANS GAL4 internal marker reporter. The method, boiled down: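 Background-control readout: GAL4-UAS reporter transcript in transiently transfected HepG2 cells after 24 h compound exposure. Measured by RT-PCR, 6-FAM primer extension, HpaI digest and capillary electrophoresis; gain-of-signal fit versus DMSO.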

Test [13] is described as follows: ATG_M_06_TRANS: Attagene TRANS-FACTORIAL HepG2 Assay for M06 Transcription Factor (Internal Marker) (AID 2282983). The following applies: HepG2 Attagene TRANS M06 internal marker reporter. The method, boiled down:
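mRNA levels of a reporter transcript, quantified as FAM fluorescence on capillary electrophoresis, served as readout. HepG2 cells expressing exogenous GAL4-chimera reporter constructs were exposed for 24 h. Gain of signal over DMSO was evaluated.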

The target of test [14] is Nuclear receptor subfamily 4 group A member 2 (Homo sapiens) (UniProt P43354). The experiment in a line: ATG_NURR1_TRANS: Attagene TRANS-FACTORIAL HepG2 Assay for human Nuclear Receptor Related Protein 1 (NURR1) (AID 2282985). The following applies: HepG2 Attagene TRANS reporter, mRNA readout. The essentials: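 Endpoint: reporter mRNA increase relative to DMSO. HepG2 cells transfected with reporter units, treated 24 h; RNA processed by RT-PCR, labelling, HpaI digestion and capillary electrophoresis.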
Nuclear receptor subfamily 4 group A member 2 (Homo sapiens), sequence (P43354 whole entry, looked up): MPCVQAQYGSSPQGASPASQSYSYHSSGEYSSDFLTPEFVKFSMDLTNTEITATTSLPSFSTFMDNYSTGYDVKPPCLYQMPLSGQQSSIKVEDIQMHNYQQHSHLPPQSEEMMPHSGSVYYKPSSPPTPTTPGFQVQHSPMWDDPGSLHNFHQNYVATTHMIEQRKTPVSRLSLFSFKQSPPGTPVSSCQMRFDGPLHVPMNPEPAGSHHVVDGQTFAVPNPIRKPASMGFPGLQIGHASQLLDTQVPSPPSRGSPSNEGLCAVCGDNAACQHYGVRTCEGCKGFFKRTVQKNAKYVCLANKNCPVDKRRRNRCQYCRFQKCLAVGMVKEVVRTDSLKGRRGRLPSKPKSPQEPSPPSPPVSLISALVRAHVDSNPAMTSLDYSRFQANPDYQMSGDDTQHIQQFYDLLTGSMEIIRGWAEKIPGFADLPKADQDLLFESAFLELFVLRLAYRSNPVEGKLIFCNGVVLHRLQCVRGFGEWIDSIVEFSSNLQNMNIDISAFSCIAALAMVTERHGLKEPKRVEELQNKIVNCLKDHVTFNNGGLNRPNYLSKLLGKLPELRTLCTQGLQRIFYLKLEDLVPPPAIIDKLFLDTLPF

Test [15] concerns the target Hepatocyte nuclear factor 4-alpha (Homo sapiens) (UniProt P41235). The experiment in a line: ATG_HNF4a_TRANS: Attagene TRANS-FACTORIAL HepG2 Assay for human Hepatocyte Nuclear Factor 4 alpha (HNF4a) (AID 2282982). The following applies: HepG2 HNF4a transactivation reporter, mRNA readout. The essentials:
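Endpoint reflects transcriptional activation of a GAL4-UAS reporter by an HNF4a-GAL4 chimera in transfected HepG2 cells, 24 h post-dosing. Fluorescence from RT-PCR products separated by capillary electrophoresis; DMSO baseline.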

Test [16] has as its target Steroid hormone receptor ERR1 (Homo sapiens) (UniProt P11474). Briefly: ATG_ERRa_TRANS: Attagene TRANS-FACTORIAL HepG2 Assay for human Estrogen-Related Receptor alpha (ERRa) (AID 2282971). The following applies: HepG2 Attagene TRANS reporter, ERRa transactivation. The essentials: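 HepG2 cells transiently transfected with GAL4-UAS reporter units and chimeric NR-Gal4 constructs; after 24 hour compound incubation, reporter mRNA quantified by RT-PCR, fluorescent labelling and capillary electrophoresis, gain of signal versus DMSO.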

Test [17] has as its target Estrogen-related receptor gamma (Homo sapiens) (UniProt P62508). The experiment in a line: ATG_ERRg_TRANS: Attagene TRANS-FACTORIAL HepG2 Assay for human Estrogen-Related Receptor gamma (ERRg) (AID 2282977).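 Also: hits increase reporter signal over DMSO so potencies reflect activators.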 The following applies: HepG2 Attagene TRANS reporter, ERRg transactivation. The essentials:
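Induction of reporter transcripts through a chimeric NR-Gal4 protein is quantified in transfected human HepG2 liver cells after 24 h chemical exposure, using RT-PCR with capillary electrophoresis detection and DMSO as baseline.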

Test [18] concerns the target Oxysterols receptor LXR-alpha (Homo sapiens) (UniProt Q13133). The experiment in a line: ATG_LXRa_TRANS: Attagene TRANS-FACTORIAL HepG2 Assay for human Liver X Receptor alpha (LXRa) (AID 2282980). The following applies: HepG2 Attagene TRANS reporter, LXRa transactivation. The essentials:
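HepG2 cells transiently transfected with GAL4-UAS reporter units for chimeric NR-Gal4 proteins, exposed to chemicals for 24 h. Reporter mRNA quantified by RT-PCR and capillary electrophoresis; gain of signal fitted relative to DMSO.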

Hepatocyte nuclear factor 4-alpha (Homo sapiens), sequence (P41235 whole entry, looked up, the tested form may be a part): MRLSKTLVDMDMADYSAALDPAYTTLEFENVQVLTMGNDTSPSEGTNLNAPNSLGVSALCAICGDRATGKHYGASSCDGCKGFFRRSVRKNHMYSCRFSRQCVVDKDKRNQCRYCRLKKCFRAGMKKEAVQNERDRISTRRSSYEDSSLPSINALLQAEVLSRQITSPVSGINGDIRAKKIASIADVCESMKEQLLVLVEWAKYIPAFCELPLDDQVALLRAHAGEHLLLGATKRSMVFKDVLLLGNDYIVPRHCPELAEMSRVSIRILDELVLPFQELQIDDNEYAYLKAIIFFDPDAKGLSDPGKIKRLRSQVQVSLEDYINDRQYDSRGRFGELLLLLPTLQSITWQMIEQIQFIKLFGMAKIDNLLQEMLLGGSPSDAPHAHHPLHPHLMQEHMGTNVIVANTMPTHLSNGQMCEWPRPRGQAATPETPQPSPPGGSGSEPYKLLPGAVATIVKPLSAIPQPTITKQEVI
Transcriptional activator Myb (Homo sapiens), sequence (P10242 whole entry, looked up): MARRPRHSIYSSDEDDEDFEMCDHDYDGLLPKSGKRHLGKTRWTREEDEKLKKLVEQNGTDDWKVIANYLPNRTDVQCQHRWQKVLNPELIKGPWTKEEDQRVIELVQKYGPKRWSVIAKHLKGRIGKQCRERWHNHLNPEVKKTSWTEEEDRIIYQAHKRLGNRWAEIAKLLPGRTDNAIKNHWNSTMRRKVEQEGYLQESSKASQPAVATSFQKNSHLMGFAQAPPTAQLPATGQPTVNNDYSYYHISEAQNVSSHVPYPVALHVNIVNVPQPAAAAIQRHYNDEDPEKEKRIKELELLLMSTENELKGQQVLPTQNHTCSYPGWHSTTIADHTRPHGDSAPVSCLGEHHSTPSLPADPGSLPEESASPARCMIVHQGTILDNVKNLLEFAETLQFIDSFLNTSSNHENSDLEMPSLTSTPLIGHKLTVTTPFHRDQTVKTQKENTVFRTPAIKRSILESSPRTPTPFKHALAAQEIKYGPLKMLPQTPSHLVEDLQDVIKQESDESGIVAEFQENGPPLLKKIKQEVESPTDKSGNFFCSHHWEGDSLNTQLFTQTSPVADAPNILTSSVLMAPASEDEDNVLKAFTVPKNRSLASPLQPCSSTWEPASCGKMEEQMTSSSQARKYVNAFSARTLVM
Estrogen receptor (Homo sapiens), sequence (P03372 whole entry, looked up, the tested form may be a part): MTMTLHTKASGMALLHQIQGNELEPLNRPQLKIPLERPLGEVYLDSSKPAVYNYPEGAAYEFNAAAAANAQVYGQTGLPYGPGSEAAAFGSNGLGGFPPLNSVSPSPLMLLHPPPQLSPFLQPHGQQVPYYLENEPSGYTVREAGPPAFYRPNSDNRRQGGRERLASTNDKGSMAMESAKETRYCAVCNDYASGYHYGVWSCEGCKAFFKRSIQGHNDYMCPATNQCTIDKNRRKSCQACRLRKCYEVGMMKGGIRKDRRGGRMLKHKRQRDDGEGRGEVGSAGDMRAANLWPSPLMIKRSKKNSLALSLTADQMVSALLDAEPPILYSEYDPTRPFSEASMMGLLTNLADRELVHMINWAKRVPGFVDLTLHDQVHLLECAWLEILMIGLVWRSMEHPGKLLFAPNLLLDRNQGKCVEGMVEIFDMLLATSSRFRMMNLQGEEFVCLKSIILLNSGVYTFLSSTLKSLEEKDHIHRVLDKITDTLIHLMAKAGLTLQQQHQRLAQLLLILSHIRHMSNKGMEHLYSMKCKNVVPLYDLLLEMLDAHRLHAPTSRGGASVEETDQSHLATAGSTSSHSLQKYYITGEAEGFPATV
Glucocorticoid receptor (Homo sapiens), sequence (P04150 whole entry, looked up, the tested form may be a part): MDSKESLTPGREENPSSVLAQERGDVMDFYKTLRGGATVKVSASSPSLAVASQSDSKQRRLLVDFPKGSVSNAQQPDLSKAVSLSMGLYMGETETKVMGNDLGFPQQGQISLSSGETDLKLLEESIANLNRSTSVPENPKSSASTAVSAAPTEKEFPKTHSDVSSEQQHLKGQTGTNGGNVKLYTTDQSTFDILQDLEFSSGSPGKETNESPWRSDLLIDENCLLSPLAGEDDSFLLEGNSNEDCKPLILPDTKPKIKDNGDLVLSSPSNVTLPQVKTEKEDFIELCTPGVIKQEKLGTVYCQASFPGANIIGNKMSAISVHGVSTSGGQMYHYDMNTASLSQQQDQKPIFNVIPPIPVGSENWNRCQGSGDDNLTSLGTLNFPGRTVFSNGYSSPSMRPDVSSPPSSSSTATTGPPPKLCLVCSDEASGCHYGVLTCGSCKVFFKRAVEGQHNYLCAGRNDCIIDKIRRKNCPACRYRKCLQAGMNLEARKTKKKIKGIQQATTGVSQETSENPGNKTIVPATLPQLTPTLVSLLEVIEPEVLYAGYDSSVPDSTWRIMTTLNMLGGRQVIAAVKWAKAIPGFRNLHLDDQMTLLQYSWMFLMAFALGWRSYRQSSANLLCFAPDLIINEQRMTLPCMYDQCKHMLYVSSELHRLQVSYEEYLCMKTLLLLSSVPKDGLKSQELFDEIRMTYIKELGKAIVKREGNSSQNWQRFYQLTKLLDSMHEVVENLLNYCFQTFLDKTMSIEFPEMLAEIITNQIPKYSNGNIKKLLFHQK
Nuclear receptor subfamily 1 group I member 3 (Homo sapiens), sequence (Q14994 whole entry, looked up, the tested form may be a part): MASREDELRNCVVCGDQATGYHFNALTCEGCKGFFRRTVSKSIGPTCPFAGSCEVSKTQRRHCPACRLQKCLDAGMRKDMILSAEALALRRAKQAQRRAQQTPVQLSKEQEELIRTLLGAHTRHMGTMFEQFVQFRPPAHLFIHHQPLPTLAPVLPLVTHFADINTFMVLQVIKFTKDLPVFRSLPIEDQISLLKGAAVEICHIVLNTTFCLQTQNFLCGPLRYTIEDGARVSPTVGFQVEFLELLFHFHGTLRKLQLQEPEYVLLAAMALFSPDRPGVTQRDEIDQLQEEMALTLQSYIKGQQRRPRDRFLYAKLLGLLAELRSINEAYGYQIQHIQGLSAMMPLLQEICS
Bile acid receptor (Homo sapiens), sequence (Q96RI1 whole entry, looked up, the tested form may be a part): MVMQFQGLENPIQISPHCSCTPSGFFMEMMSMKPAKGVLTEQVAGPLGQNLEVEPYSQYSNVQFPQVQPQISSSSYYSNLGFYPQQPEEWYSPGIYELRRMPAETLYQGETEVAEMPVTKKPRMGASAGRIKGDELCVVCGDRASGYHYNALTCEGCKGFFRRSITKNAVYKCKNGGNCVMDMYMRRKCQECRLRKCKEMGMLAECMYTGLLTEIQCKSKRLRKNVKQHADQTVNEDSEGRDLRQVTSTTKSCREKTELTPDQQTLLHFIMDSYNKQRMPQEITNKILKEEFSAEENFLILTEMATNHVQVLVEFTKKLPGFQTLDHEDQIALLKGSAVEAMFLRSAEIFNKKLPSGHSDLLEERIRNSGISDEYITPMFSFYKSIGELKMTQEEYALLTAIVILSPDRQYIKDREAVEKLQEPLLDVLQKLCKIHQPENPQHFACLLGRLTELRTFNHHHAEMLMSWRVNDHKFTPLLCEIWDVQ

As a reminder, the AC50 is the concentration giving half of the maximal activity seen. For the compound `CCN(CC)C(=S)SSC(=S)N(CC)CC`, the compound was classed as inactive in test [1], in test [3], in test [4], in test [6], in test [7] and in [8]. For the same compound, the AC50 was 117 µM (active) in [2]; 139 µM (active) in test [5]; 162 µM (active) in [9]; 175 µM (active) in [10]; 158 µM (active) in [11].

Turning to `CCCC(CCC)C(=O)O`, the compound was classed as inactive in [1], in [2], in [4], in test [5], in [6] and in test [12]. The result in [7], in [13], in test [14], in test [9], in [10] and in test [11] was inactive.

As for `OC[C@H]1O[C@@H]2O[C@H]3[C@H](O)[C@@H](O)[C@@H](O[C@H]4[C@H](O)[C@@H](O)[C@@H](O[C@H]5[C@H](O)[C@@H](O)[C@@H](O[C@H]6[C@H](O)[C@@H](O)[C@@H](O[C@H]7[C@H](O)[C@@H](O)[C@@H](O[C@H]1[C@H](O)[C@H]2O)O[C@@H]7CO)O[C@@H]6CO)O[C@@H]5CO)O[C@@H]4CO)O[C@@H]3CO`, the compound was classed as inactive in test [1], in [2], in test [5], in test [13], in [14] and in test [9]. Besides, the compound was classed as inactive in test [10] and in [11].

For the compound `COCc1nnc(-c2ccc[n+]([O-])c2)n1-c1c(Cl)c(Cl)cc2[nH]c(=O)c(=O)[nH]c12`, the outcome in test [1], in test [2], in test [4], in test [5], in test [12] and in test [8] was inactive. Besides, the call in [15], in test [9], in test [10] and in test [11] was inactive.

For the compound `OC(O)(C(F)C(O)(O)C(F)(F)F)C(F)(F)F`, the compound was called inactive in [1], in test [3], in [4], in test [16], in [12] and in test [17]. For the same compound, the call in [7], in test [8], in [18], in test [15], in test [13] and in test [9] was inactive. For the same compound, the AC50 in test [4] was 194 µM (active); in [5], 61.9 µM (active) and 33 µM (active); in test [14] it was 31.5 µM (active) and 19.1 µM (active); in test [10], 38.6 µM (active) and 72.7 µM (active); in [11], 52.4 µM (active) and 51.5 µM (active).

These data come from PubChem BioAssay (EPA / NIEHS).
